Laboratory results: publication PMC4552634, “A New Set of Chemical Starting Points with Plasmodium falciparum Transmission-Blocking Potential for Antimalarial Drug Discovery” (PLoS ONE, 2015)
Where two headings read alike, the source gives them in different places. The whole screen tested about 13,000 compounds, of which about 3,200 (25%) showed an effect of 50% or more. The list shows a part of the results.

Test system: P. falciparum stage V gametocytes
Set-up: BacTiter-Glo ATP luminescence viability of purified stage V gametocytes in 384-well plates, per cent inhibition versus DMSO
Details: 48 h, 5 µM, inhibitor

| Compound | % Inhibition [%] | % Inhibition (% Inhibition) [%] |
| --- | --- | --- |
| CCS[C@@H]1O[C@H](COC(=O)c2ccccc2)[C@H](OC(=O)c2ccccc2)[C@H](OC(=O)c2ccccc2)[C@H]1OC(=O)c1ccccc1 [TCMDC-137162] | 42.17 | – |
| O=C(/C=C/c1c[nH]c2ccccc12)NCCCCCN1CCC(c2c[nH]c3ccccc23)CC1 [TCMDC-139207] | -19.56 | – |
| CCC(C)c1ccc(-n2c(Nc3ccccc3)nc3cc(S(N)(=O)=O)ccc32)cc1 (stereo not drawn) [TCMDC-135490] | -10.42 | – |
| CCc1c(C(=O)NC2CCC(N3CCC(c4ccccc4OC)CC3)CC2)[nH]c2ccc(Br)cc12 (stereo not drawn) [TCMDC-133499] | -52.27 | – |
| Cc1ncccc1C(=O)Nc1cccc(-c2cccc(-c3nc4ccc(C(F)(F)F)cc4[nH]3)c2)c1 [TCMDC-136860] | -20.59 | – |
| NC1CCN(c2nc(NCCCc3ccc(O)cc3)nc(NCc3ccccc3-c3ccc(C(F)(F)F)cc3)n2)CC1 [TCMDC-133395] | 21.49 | – |
| COc1cc2nc(N3CCC(CNC(=O)c4ccc(NC(=O)c5ccc(Cl)cc5)cc4)CC3)nc(N)c2cc1OC [TCMDC-138712] | 79.48 | – |
| CNC(=O)CSc1nnc(-c2ccc(C)cc2)c(-c2ccc(C)cc2)n1 [TCMDC-123901] | 5.321 | – |
| COc1ccc(CCN2CCC(NCc3cccc(N(C)C)c3)CC2)cc1 [TCMDC-124991] | -14.2 | – |
| Cc1c(-c2cccc(NC(=O)C(C)(C)Oc3ccc(Cl)cc3)c2)nc2ncccn12 [TCMDC-124460] | 51.92 | – |
| COc1ccc(NC(=O)Nc2ccc(-c3cccc(-c4nc5ccccc5[nH]4)c3)cc2)cc1 [TCMDC-133250] | -9.476 | – |
| O=C(Nc1cccc(-c2cccc(-c3nc4ccc(C(F)(F)F)cc4[nH]3)c2)c1)c1ccoc1 [TCMDC-136844] | 9.594 | – |
| CCc1ccc(S(=O)(=O)Nc2cccc(CCN3CCC(N4CCCCC4)CC3)c2)cc1 [TCMDC-134077] | 77.96 | – |
| CCOc1cccc(C(=O)Nc2cccc(CN3CCCN(Cc4cccc(O)c4)CC3)c2)c1 [TCMDC-141861] | -4.748 | – |
| COc1ccc(CCn2c(=N)c(C(=O)NC3CCCC3)cc3c(=O)n4ccccc4nc32)cc1 [TCMDC-124552] | 4.624 | – |
| CC(C)(C)c1ccc2oc(=O)n(C3CCN(C(=O)c4ccc([N+](=O)[O-])o4)CC3)c2c1 [TCMDC-124798] | 106.6 | – |
| CN(C)CCOc1ccc(-c2cc(-c3ccc(Cl)c(O)c3)c(-c3ccncc3)[nH]2)cc1 [TCMDC-141255] | -84.18 | – |
| Cc1cccc2[nH]cc(C3CCN(CCC4CCN(C(=O)/C=C/c5ccc(Cl)c(Cl)c5)CC4)CC3)c12 [TCMDC-140124] | -19.67 | – |
| N#CN1CC[C@@H](OC(=O)N[C@@H]2C[C@H]2c2ccccc2)C1 [TCMDC-133724] | 29.13 | – |
| O=C(NC(c1ccccc1)c1ccc2cccnc2c1O)c1ccccc1 (stereo not drawn) [TCMDC-123701] | 103.7 | – |
| CCCCCCN1CCCN(Cc2ccc(C(=O)Nc3ccc(C)c(F)c3)cc2)CC1 [TCMDC-136411] | 22.16 | – |

| Compound | % Inhibition [%] | % Inhibition (% Inhibition) [%] |
| --- | --- | --- |
| COc1ccc2nccc([C@@H](O)CN3CCC(NCC(O)Cc4ccccc4)CC3)c2c1 (stereo partly drawn) [TCMDC-140702] | 11.24 | – |
| COc1ccc2nccc(N3CCC(NCCNS(=O)(=O)c4ccc5c(c4)NC(=O)CS5)C3)c2n1 (stereo not drawn) [TCMDC-134527] | -17.46 | – |
| COc1ccc(NC(=O)/C=C/c2ccccc2Cl)cc1OCCN1CCC(N2CCN(C)CC2)CC1 [TCMDC-140757] | 11.04 | – |
| Cc1cc2[nH]c(-c3ccc(C(=O)NCCCN4CCN(c5cccc(Cl)c5)CC4)s3)nc2cc1Cl [TCMDC-140031] | -0.02415 | – |
| CC1CN(c2ccc(NC(=O)c3cccs3)cc2)CCN1Cc1cccc(F)c1 (stereo not drawn) [TCMDC-135008] | -22.55 | – |
| COc1ccc(C2CC(c3cccs3)=NN2C(=O)COc2cccc3c2CCCC3O)cc1OC (stereo not drawn) [TCMDC-125033] | 11.22 | – |
| CN(C)CCNCc1cccc(-c2cccc(-c3nc4ccccc4[nH]3)c2)c1 [TCMDC-132680] | 40.55 | – |
| Cc1noc(C)c1-c1ccc2c(Nc3ccccc3N3CCOCC3)c(C(=O)NCc3ccccc3)cnc2c1.Cl [TCMDC-136667] | -0.5011 | – |
| CCOC(=O)c1ccc(Nc2cc(Nc3ccc(C(=O)OCC)cc3)nc(C)n2)cc1 [TCMDC-125781] | 36.3 | – |
| COc1ccc2nccc(N3CCC(O)(CCNCc4ccc5c(n4)NC(=O)CS5)CC3)c2n1 [TCMDC-134553] | -13.65 | – |
| CCCCCCN1CCC(NCc2cccc3ccccc23)CC1 [TCMDC-141665] | -97.34 | – |
| CCN(CC)/C(=N/C(=N)NCc1cccc(Cl)c1)NCCCCCCN/C(=N\C(=N)NCc1cccc(Cl)c1)N(CC)CC [TCMDC-131820] | 122 | – |
| CC(C)(C)c1cc(/C=C/C(=O)NC2CCC(CN3CCC(c4c[nH]c5ccccc45)CC3)CC2)cc(C(C)(C)C)c1O (stereo not drawn) [TCMDC-139757] | – | 96.1 |
| CC1CN(Cc2csc(Nc3ccccc3)n2)CC(C)O1 (stereo not drawn) [TCMDC-125078] | 46.05 | – |
| CC(C)(C)c1cc(/C=C/C(=O)NC2CCC(CN3CCC(c4c[nH]c5ccccc45)CC3)CC2)cc(C(C)(C)C)c1O (stereo not drawn) [TCMDC-139767] | – | 105.4 |
| COc1cccc(-c2cc(C(=O)Nc3ccc4nc(-c5ccccc5)[nH]c4c3)[nH]n2)c1 [TCMDC-134319] | 8.642 | – |
| Fc1ccccc1CNc1ncc(-c2ccsc2)c(-c2nccs2)n1 [TCMDC-125366] | 77.55 | – |
| O=C(N[C@H]1CCN(Cc2ccc(OCCN3CCCC3)c3ccccc23)C1)c1ccc(Cl)c(Cl)c1 [TCMDC-140268] | 76.23 | – |
| CC(C)(CN1CCCC1)CN(Cc1ccc(-c2ccc(C(F)(F)F)cc2)cc1)C(=O)Cn1c(CCc2cccc(F)c2F)nc(=O)c2ccccc21 [TCMDC-141098] | 107.5 | – |
| Cc1cccc(-c2nc3cc(NC(=O)c4ccc([N+](=O)[O-])o4)ccc3o2)c1 [TCMDC-123925] | 17.49 | – |
| O=C(NC1CCN(Cc2ccccc2)CC1)c1cccc(-c2nc3ccc(Cl)cc3[nH]2)c1 [TCMDC-140425] | 27.77 | – |
